Compounds without any hit were thinned out: in the full panel of roughly 83,000, 20% have a hit.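 Single-concentration screen, 48 h exposure, 96-well plates. Endpoint: percent growth. Below 10 = active.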 Unmarked numbers belong to inactive results. Active and inactive are the calls of the source.
Key:
Experiment in all cases: NCI-60 one-dose screen, 48 h (100 = growth as untreated, 0 = no growth, -100 = all killed)
Details in all cases: 10 µM
DU-145 prostate = test system: DU-145 prostate
K-562 leukemia = test system: K-562 leukemia
MALME-3M melanoma = test system: MALME-3M melanoma
MDA-MB-231 breast = test system: MDA-MB-231 breast
SF-268 CNS = test system: SF-268 CNS
SF-295 CNS = test system: SF-295 CNS
SF-539 CNS = test system: SF-539 CNS
UACC-257 melanoma = test system: UACC-257 melanoma
M14 melanoma = test system: M14 melanoma

SMILES | growth (DU-145 prostate) | growth (K-562 leukemia) | growth (MALME-3M melanoma) | growth (MDA-MB-231 breast) | growth (SF-268 CNS) | growth (SF-295 CNS) | growth (SF-539 CNS) | growth (UACC-257 melanoma) | growth (M14 melanoma)
CN1C(=O)N(C)C2SC(N/N=C/c3ccccc3F)=NC21 (configuration not stated) | 94.7% | 17.2% | 59.4% | 50.2% | 78.7% | 62% | 54.3% | 82.7% | 36.5%
CCN1CCN(Cc2ccc(C(=O)Nc3cccc(-c4cn(-c5ccc6oc(=O)ccc6c5)nn4)c3)cc2C(F)(F)F)CC1 | -100% (active) | -61.7% (active) | -100% (active) | -100% (active) | -32.5% (active) | -100% (active) | -100% (active) | -49.9% (active) | -100% (active)
O=C(CSc1nnc(-c2c[nH]c3ccccc23)n1-c1ccccc1)Nc1ccc(C(=O)/C=C/c2ccccc2Cl)cc1 | 82% | 55.9% | 64.6% | 78% | 66.5% | 72% | 42.6% | 107% | 87.7%
Cc1ccn2c(C(=O)c3ccc(Br)cc3)cc(-c3cc(-c4ccc(N(C)C)cc4)c(C#N)c(N)n3)c2c1 | 56.2% | 68.7% | -1.54% (active) | 39.5% | 68% | 68.1% | 24.2% | 79.7% | 57.7%
O=C(Nc1ccc(Cl)c(C(F)(F)F)c1)c1cncc(C#Cc2cnc3ccc(N4CCOCC4)nn23)c1 | 20.6% | 13.3% | -39.8% (active) | -44.6% (active) | 7.89% (active) | 5.28% (active) | -42% (active) | 6.55% (active) | 11.3%
COc1ccc(Nc2nc(N)n(Cc3cccc(Br)c3)n2)cc1 | 22.6% | 7.86% (active) | -25% (active) | -5.79% (active) | 16% | 4.42% (active) | -3.08% (active) | 6.73% (active) | 0.65% (active)
CN1C(=O)N(C)C2SC(N/N=C/C=C/c3ccccc3)=NC21 (configuration not stated) | 84.2% | 25.3% | 66.8% | 82.4% | 75.2% | 72.7% | 75.7% | 83.1% | 54.7%
CCCSc1nc(NC2CC2)c(C#N)c(-c2ccc(OC)cc2)n1 | 98.1% | 92.4% | 134% | 85% | 80.9% | 78.7% | 85.6% | 107% | 129%
CSc1nc(-c2cccc(C)c2)c2cc(-c3ccccc3)n(C)c2n1 | 31.4% | 12% | 20.1% | 33.1% | 25.7% | 17.3% | 14.3% | 40.5% | 21%
Clc1ccc2c(N/N=C/c3c[nH]c4ccc(Br)cc34)ccnc2c1 | -79.3% (active) | -25.5% (active) | -83% (active) | -90.4% (active) | -35.7% (active) | -99.4% (active) | -87.6% (active) | -83.8% (active) | -46.3% (active)
COc1cc2c3c(n(CCCNC(C)C)c(=O)c2cc1OC)-c1nc2c(cc1C3=O)OCO2 | 8.46% (active) | 2.95% (active) | -92.3% (active) | -90.5% (active) | -72.5% (active) | 11.7% | -6.71% (active) | -30.4% (active) | -48.8% (active)
O/N=C(\CSc1nnc(-c2c[nH]c3ccccc23)n1-c1ccccc1)c1ccc(Cl)cc1 | -30.9% (active) | 6.93% (active) | 11.1% | -54.5% (active) | -49% (active) | 14.1% | 29.5% | 44.3% | -47.3% (active)
CC(C)Sc1nc(NC2CC2)c(C#N)c(-c2ccccc2)n1 | 86.2% | 90% | 104% | 58.9% | 61% | 54.9% | 42% | 103% | 117%
OCc1[nH]nc2cc(Nc3ncc4ccc(Br)c(OC5CCC(O)CC5)c4n3)ccc12 (configuration not stated) | 11.6% | 11.4% | -63.4% (active) | -10.2% (active) | 7.67% (active) | -49.8% (active) | -83.3% (active) | -18.2% (active) | -58.9% (active)
COC(=O)c1c(C(=O)OC)c2n(c1C)[C@@H]([C@@H](C)[C@H]1CC[C@H]3[C@@H]4CCC5=CC(=O)CC[C@]5(C)[C@H]4CC[C@]13C)SC2 | 57.8% | 15.7% | 62.5% | 56.7% | 56.4% | 24.7% | 59% | 19.5% | 25.2%
COC1=C[C@@]23CCC(=O)N2CCc2cc4c(cc2[C@H]3[C@H]1OC(=O)C(C)(C)O)OCO4 | 108% | 107% | 102% | 94.9% | 104% | 95.8% | 93.6% | 104% | 102%
CN(CCO)c1oc(-c2ccccc2)nc1[P+](c1ccccc1)(c1ccccc1)c1ccccc1 | 4.07% (active) | 9.88% (active) | -12% (active) | -6.83% (active) | 11.4% | -13.8% (active) | 8.12% (active) | -3.98% (active) | 12.2%
CC(C)C1=C[C@@]23CC[C@@H]4[C@](C)(CCC[C@]4(C)C(=O)NCc4ccccc4)[C@H]2C[C@@H]1[C@H]1C(=O)OC(=O)[C@H]13 | 55.3% | 21.5% | 87% | 77.1% | 46.6% | 17.8% | 63.2% | 82.1% | 54.3%
Cc1noc2c(Cc3ccccc3)nn(CC(=O)N/N=C/c3ccc(Br)cc3)c(=O)c12 | 61.1% | 87.2% | 64.9% | 20.6% | 75.5% | 50.6% | 74.4% | 101% | 101%
O=C(CSc1nnc(-c2ccc3nc(-c4ccc(Cl)cc4)[nH]c3c2)o1)Nc1ccc(Cl)cc1 | 2.3% (active) | 5.7% (active) | -78.6% (active) | -87.1% (active) | -6.48% (active) | -99.4% (active) | -100% (active) | -32.6% (active) | -50.6% (active)
CCOC(=O)C1=C(N)N(c2ccccc2)C2=C(C(=O)CC(C)(C)C2)C1c1ccccc1OC (configuration not stated) | 99.6% | 97.2% | 91.3% | 92.5% | 114% | 89.2% | 92.6% | 107% | 111%
CN1CCc2c(sc3ncnc(N/N=C/c4cn(-c5ccccc5)nc4-c4ccc(Cl)cc4)c23)C1 | 31.4% | 9.51% (active) | 17.8% | 4.63% (active) | 30.7% | 21.6% | 7.13% (active) | 8.67% (active) | 16.6%
Cc1ccc(-c2nc(Nc3ccc(S(N)(=O)=O)cc3)c3ccccc3n2)cc1 | 56.6% | 6.36% (active) | 98.8% | 22.6% | 52.1% | 24.2% | 37% | 93.9% | 22.9%
Cc1cccc(-c2nc(Nc3ccccc3C(=O)O)c3ccccc3n2)c1 | 50.5% | 28.7% | 37.2% | 66.1% | 37.5% | 27.1% | 47.7% | 49.2% | 25.2%
CCOP(=O)(OCC)O[C@H]1CCC(=O)[C@@H]2[C@H]1[C@H]1C[C@@H]3[C@@]4(C)CCCC(C)(C(=O)OC)[C@@H]4CC[C@@]23C=C1C(C)C (some centres not stated) | 83.1% | 30.1% | 86.2% | 67% | 76.4% | 69.1% | 71.7% | 41.8% | 55.4%
CCOC(=O)C(Cc1ccccc1)N1C(=O)/C(=C/N2N=C(c3ccc(OC)cc3)CC2c2ccc3ccccc3c2)SC1=S (configuration not stated) | 30.7% | 11.9% | -27.2% (active) | 3.55% (active) | 30.2% | -78.2% (active) | -27.2% (active) | 1.02% (active) | 7.24% (active)
COc1ccc2cc([C@H](C)C(=O)NCc3ccccc3)ccc2c1 | 29.4% | 20.1% | 55.2% | 38.4% | 60.2% | 12.8% | 2.48% (active) | 64.7% | 38.2%
COc1ccc(/C=C/C(=O)c2ccc(S(=O)(=O)NCCNc3nc(Nc4ccc(F)cc4)nc(N(C)C)n3)cc2)cc1 | 28.7% | 27.3% | 49.3% | 29% | 25.8% | 23.3% | 41.7% | 47.9% | 7.31% (active)

Reference: PubChem BioAssay (NCI)
